Source: PubChem BioAssay (National Center for Advancing Translational Sciences (NCATS))
Marburg entry inh = blocks Marburg virus binding to or entry into cells; hit rate 1.8% among 300,000; Marburg virus pseudotyped entry inhibition, cell reporter; Potency, µM (titrated, usually from 37.8 µM), for inactives: at the highest dose activity change, negative = inhibition, hits mostly inhibitors; calls by dose curve; tested in HEK293 cells; further: potency means the concentration at half of the fitted maximal effect
Vaccinia Venus = vaccinia inhibition (Venus reporter); AID 720580; Potency, µM (doses to about 36.5 µM), inactives show at the highest dose activity change, negative = inhibition, hits mostly inhibitors; hit rate 0.46% among 330,000; Vaccinia virus Venus reporter expression, fluorescence; calls by dose curve; tested in A549 cells; further: potency means the concentration at half of the fitted maximal effect; nearly all actives have a fitted effect of over 30% in size
VACV mCherry inh = vaccinia inhibition (mCherry reporter); Vaccinia virus mCherry reporter infection, fluorescence; AID 720579; hit rate 0.63% among 310,000; Potency, µM (series often up to 36.5 µM), without a hit: top-dose activity change, negative = inhibition, actives largely listed as inhibitors; calls by dose curve; tested in A549 cells; further: potency means the concentration at half of the fitted maximal effect; nearly all actives have a fitted effect of over 35% in size
LASV entry inh = inhibitors of Lassa virus binding or cell entry. Lassa virus pseudotype entry inhibition, cell reporter. Potency, µM (doses to about 37.9 µM), without a hit: at the highest dose activity change, negative = inhibition, most hits filed as inhibitors. hit rate 1.2% among 300,000; calls by dose curve; tested in HEK293 cells; further: potency means the concentration at half of the fitted maximal effect; nearly all actives have a fitted effect of over 50% in size
FMDV inh = foot and mouth disease virus antiviral activity | FMDV antiviral cell-based qHTS | Potency, µM (titrated, usually from 57.9 µM), for inactives: top-dose activity change, negative = inhibition, hits mostly inhibitors | hit rate 1.2% among 410,000 | AID 1159524; calls by dose curve; tested in HEK293T cells; further: read-out not given here; potency means the concentration at half of the fitted maximal effect; nearly all actives have a fitted effect of over 45% in size
HCMV antiviral = blocks human cytomegalovirus replication; HFF cells, HCMV-luciferase reporter, 72 h; active compounds read low; activity change, negative = inhibition, % at 57.5 µM; hit rate 4.5% among 410,000; AID 1259415; in the data active means activity change below about -60%; inconclusive means no clear call, values can overlap the other calls; inactive means above about -39%
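Steps: HFFs plated, 16 h 37C; compounds added; HCMV-luciferase added to MOI 1 PFU/cell; 72 h 37C; OneGlo reagent, 5 min room temperature; luminescence read, normalized to controls.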
* hit, by the source's call; i = inactive; ? = inconclusive; . = not tested or not shown; [ ] = remark or other dose. A selection: hits, their analogues and other compounds. The true share with any hit is near 6.5%. On the % scale 0 is the no-effect control and ±100 the full control effect.

SMILES	Marburg entry inh	Vaccinia Venus	VACV mCherry inh	LASV entry inh	FMDV inh	HCMV antiviral
Cc1ccc(C(C)C)c(OCC(O)CN2CCN(c3ccccc3F)CC2)c1 (configuration not stated)	.	-22%	-19%	24%[46.1 µM]	-25%	?
O=C(c1ccccc1)c1ccc(OCC(O)CN2CCN(S(=O)(=O)N3CCCCC3)CC2)cc1 (configuration not stated)	-20%	.	.	?	14µM*	-67*
O=c1c2cc(NC(=S)NCCN3CCCCCC3)ccc2nc2n1CCCCC2	?	-3%	-11%	?	-22%	0
COc1ccc(CC(=O)Nc2c(C(=O)Nc3ccccc3F)oc3ccccc23)cc1	24%[46.1 µM]	-10%	0%	7%[46.1 µM]	-9%	-33
COc1ccc(CNC(=O)Cn2c(SCC(=O)Nc3ccc(C)c(C)c3)nc3ccccc32)cc1	.	?	?	?	-12%	-67*
CNS(=O)(=O)c1cc(-c2nnc(Nc3cc(C)ccc3C)c3ccccc23)ccc1C	.	-14%	-22%	?	9%	-78*
CCC(C)NC(=O)c1ccc2c(c1)sc1nc(-c3ccc(OC)cc3)cn12 (configuration not stated)	.	?	?	-8%[46.1 µM]	1%	.
O=c1/c(=C/c2ccc([N+](=O)[O-])cc2)sc2n1CCCN=2	19%	-12%	.	14%	23%	-91*
COc1ccccc1NC(=O)Nc1nc(CC(=O)NCc2c(F)cccc2F)cs1	?	-19%	-5%	?	-9%	-1
CCOC(=O)c1oc2ccc(CNC3CCCCC3)c(Cl)c2c1C	7.3µM*	-17%	-15%	?	.	-1
Cc1cc2[nH]c3ccccc3c2c(C)n1	?	-29%	-2%	-6%	-27%	-98*
CCOc1ccc(NC(=O)CSC2=C(C#N)[C@H](c3ccc4c(c3)OCO4)CC(=O)N2)cc1	5%[46.1 µM]	.	.	.	.	.
CN1C2=NCCN2C(=O)c2cc(Cl)ccc21	-2%[46.1 µM]	-11%	-7%	7%	6%	53
COc1ccc(N2C(=O)C(OC(C)=O)C2c2ccc(C)cc2)cc1 (configuration not stated)	-6%	-6%	-11%	-24%	9%	-64*
COc1ccc(C)cc1NC(=O)c1cc(S(=O)(=O)NCCC2=CCCCC2)ccc1F	.	-5%	-5%	12%[46.1 µM]	35%	-17
Cc1ccccc1Cn1nc(C)c(NC(=O)c2sc3ccccc3c2Cl)c1C	?	?	-24%	-18%	32µM*	-30
CC(=O)c1ccccc1OCC(O)CN1CCN(CCN2C(=O)c3cccc4cccc(c34)C2=O)CC1 (configuration not stated)	?	?	-21%	?	28µM*	-65*
COc1ccc(-c2nc(C)c(CCNS(=O)(=O)c3cc(C)c(C)cc3C)s2)cc1	.	-14%	-20%	-20%[46.1 µM]	53%	-23
CC(=O)C1=C(c2ccc(Br)cc2)C(=O)c2ccccc2C1=O	5.2µM*	6%	-15%	2.5µM*	3.2µM*	?
COc1ccc2c(c1)c1ccc3c(c1n2C)C(=O)C=CC3=O	.	-16%	-20%	.	28µM*	2
Oc1ccc(C[C@H]2CNCCN2CCC23CC4CC(CC(C4)C2)C3)cc1	.	?	-19%	.	-23%	-32
O=C(Nc1cccc(C(=O)OCc2cc(=O)n3c4c(sc3n2)CCCC4)c1)c1cccc(F)c1	.	-14%	-17%	?	-14%	-74*
CCCCCCCCNC(=S)NCCN1CCCCC1	15µM*	.	.	?	?	-66*
N#Cc1ccc(OCC(=O)NNC(=S)NC(=O)C2CC2)cc1	25%	-10%	i	-7%	2%	4
COc1ccc(-c2nc3sc(CCNC(=O)c4ccc(Br)o4)c(C)n3n2)cc1	.	-15%	-11%	?	4%	76
SMILES	Marburg entry inh	Vaccinia Venus	VACV mCherry inh	LASV entry inh	FMDV inh	HCMV antiviral
OC(c1ccc(Cl)cc1)c1nnc(Nc2ccc(F)c(Cl)c2)s1 (configuration not stated)	.	.	.	.	.	-63*
COc1ccc([N+](=O)[O-])cc1/C=N/NC(=O)Cc1ccccc1	.	.	.	.	-10%	?
CC(C)c1cnc2c(c1SCC(=O)NC(C)(C)C)c(=O)n(C)c(=O)n2C	.	-4%	-7%	12%[46.1 µM]	-15%	-27
CCOc1ccc(/C=C2\SC(=S)N(CCC(=O)O)C2=O)cc1	?	-12%	-13%	-24%[46.1 µM]	0.32µM*	-64*
C#CC[N+](CC)(CC)CC#Cc1ccccc1	9%	-27%	?	2%	-16%	20
O=C(CN1CCN(c2ccccc2)CC1)N1N=CCC1c1ccccc1 (configuration not stated)	-2%	-11%	.	5%	-4%	-7
O=C1N=C(N2CCOCC2)S/C1=C/c1ccc(-c2ccc(F)cc2)o1	2.5µM*	-20%	i	?	-16%	-4
O=C(Nc1ccc(NC(=O)c2ccco2)cc1)c1ccco1	11%[46.1 µM]	-5%	-12%	0%[46.1 µM]	43%	-4
CCOc1cc(C(=S)N2CCOCC2)ccc1OS(=O)(=O)c1ccc(NC(C)=O)cc1	-16%	-12%	-13%	?	.	-83*
Cc1ccc2oc(=O)c(-c3nc(-c4cccs4)no3)cc2c1	.	-10%	-18%	-1%[46.1 µM]	35%	-40
CN(C)CC1CCCCC1OC(=O)c1ccc(Cl)cc1Cl (configuration not stated)	.	.	.	.	-13%	-61*
Cc1ccc(S(=O)(=O)N2CCC(=O)N(CCOCc3cccc(Cl)c3)CC2)cc1	-5%	-20%	-10%	-16%	-7%	-64*
Cc1cc(C)n(-c2ccc(C(=O)N3CCc4c(cnc(C)c4CNC(=O)c4ccccc4F)C3)cc2)n1	.	-6%	-14%	.	-11%	.
CCNC(=O)c1cnc2sc(N3CCCCCC3)nn2c1=O	.	-8%	-9%	19%[46.1 µM]	13%	40
Cc1ccccc1NC(=O)c1c(C)oc2ccc(O)c(CN(C)Cc3ccccc3)c12	-19%[46.1 µM]	-16%[7.34 µM]	-9%[7.34 µM]	?	-28%	-17
CN1CCN(C(=O)CCN2C(=O)/C(=C\c3ccc(Cl)cc3Cl)SC2=S)CC1	1%[46.1 µM]	149%	9%	?	35µM*	-18
Cc1cc2nc(N3CCCN(Cc4cccn4-c4ncccn4)CC3)nc(C)c2cc1C	.	12%	-18%	.	-15%	.
CC(C)c1ccc(NS(=O)(=O)c2ccc3[nH]c(=O)ccc3c2)cc1	.	-18%	-8%	-14%[46.1 µM]	19%	4
